Z-score and composite z-score data for nine molecules are collected here from PubChem BioAssay.

Each structure is given as a SMILES string. Active and inactive are the calls of the source.

Test [1] in a line: E. coli DRC41 culture turbidity changes, primary screen, E. coli filamentation inducer project, strain DRC41, OD650, 48 h (AID 1152).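 Note: E. coli MC1000 strain DRC41 lacking acrAB efflux pump and sulA.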 The following applies: E. coli DRC41 (acrAB sulA), higher = more signal, called active from +8 up or from −8 down.
Test [2] is described as follows: small-molecule binders of probe aLefty1, primary screen, biochemical, small-molecule microarray, 635/667 nm fluorescence (AID 1153).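 Note: score merges spot fluorescence with signal-to-noise ratio from the scanned slide images.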 As to conditions: higher = more signal.
A short description of test [3]: PSAC antagonists in infected red cells, primary screen, cell-based, P. falciparum Indochina, OD700, 1 h (AID 1154). As to conditions: P. falciparum Indochina infected RBC osmotic lysis, higher = more signal, called active from +8 up or from −8 down.
Test [4] can be described thus: PSAC antagonists in infected red cells, primary screen, cell-based, P. falciparum Indochina, OD700, 2 h (AID 1155).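 Note: lysis reports solute entry through the parasite surface anion channel PSAC; channel blockers reduce lysis of infected cells.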 As to conditions: P. falciparum Indochina infected erythrocytes, osmotic lysis OD700; higher = more signal, called active from +8 up or from −8 down.
Test [5] can be described thus: osmotic lysis modulators in infected erythrocytes, primary screen, PSAC antagonist project, cell-based, P. falciparum Indochina, OD700, 3 h (AID 1156). As to conditions: higher = more signal, called active from +8 up or from −8 down.
Test [6] in a line: PSAC antagonists in infected red cells, primary screen, cell-based, P. falciparum Indochina, OD700, 18 h (AID 1157). The following applies: P. falciparum Indochina infected erythrocytes, osmotic lysis OD700, 18 h; higher = more signal, called active from +8 up or from −8 down.
Test [7] in a line: modulators of S6 phosphorylation in cells, primary screen, cell-based, A549, cytoblot, luminescence, serum-stimulated (AID 1158).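 Note: serum-stimulated A549 lung adenocarcinoma cells; signal is phosphorylated S6 detected by cytoblot immunostaining with HRP secondary.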 The following applies: A549 phospho-S6 cytoblot, 5 h, higher = more signal.
Test [8] has as its target NADPH oxidase 2 (Homo sapiens) (UniProt P04839). The experiment in a line: NOX2-dependent H2O2 signal modulators, primary screen, NOX inhibitor project, cell-based, HEK293-NOX2, PMA-stimulated, Amplex Red fluorescence (AID 1159). Note: test concentration not given here. As to conditions: 45 min, higher = more signal, called active from +8 up or from −8 down.
Test [9] deals with NADPH oxidase 4 (Homo sapiens) (UniProt Q9NPH5). The experiment in a line: NOX4-dependent H2O2 signal modulators, primary screen, NOX inhibitor project, cell-based, HEK293-NOX4, tetracycline-induced, Amplex Red fluorescence (AID 1160). As to conditions: 45 min, higher = more signal, called active from +8 up or from −8 down.
Test [10] addresses NADPH oxidase 5 (Homo sapiens) (UniProt Q96PH1). The experiment in a line: NOX5-dependent H2O2 signal modulators, primary screen, NOX inhibitor project, cell-based, HEK293-NOX5, Amplex Red fluorescence (AID 1161). The following applies: HEK293-NOX5, ionomycin, 45 min, higher = more signal.
A short description of test [11]: A549 cell viability effects, profiling panel, calcein-AM fluorescence, 48 h, basal (AID 1162). Note: test concentration not given here. As to conditions: higher = more signal.
Test [12] is described as follows: adipocyte viability effects, profiling panel, cell-based, 3T3-L1 adipocytes, calcein-AM fluorescence, 48 h, basal (AID 1163). Note: test concentration not given here. As to conditions: 3T3-L1 adipocytes viability, higher = more signal.
Test [13] in a line: HepG2 cell viability effects, profiling panel, calcein-AM fluorescence, 48 h, basal (AID 1164). Note: test concentration not given here. As to conditions: higher = more signal.
A short description of test [14]: MM1S cell viability effects, profiling panel, calcein-AM fluorescence, 48 h, basal (AID 1165).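 Note: viability of MM1S multiple myeloma cells under basal unstimulated conditions; test concentration not given here.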 As to conditions: higher = more signal.
Test [15] in a line: basal RPMI8226 viability, no added stimulus, profiling panel, cell-based, calcein-AM fluorescence, 48 h, PK04 Diversity Set (AID 1166).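 Note: cells grown under basal conditions without added stimulus; test concentration not given here.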 As to conditions: RPMI8226 myeloma viability, higher = more signal.
Test [16] is described as follows: basal HepG2 mitochondrial membrane potential changes, profiling panel, cell-based, JC-1 fluorescence, 24 h, 100 nL compound (AID 1167). Note: test concentration not given here. The following applies: higher = more signal.
The nature of test [17]: basal 3T3-L1 adipocyte mitochondrial potential changes, profiling panel, cell-based, JC-1 fluorescence, 3T3-L1 adipocytes, 24 h, 100 nL compound (AID 1168). Note: test concentration not given here. As to conditions: JC-1 mitochondrial fluorescence, higher = more signal, called active from +8 up or from −8 down.
Test [18] in a line: basal RPMI8226 mitochondrial membrane potential changes, profiling panel, cell-based, JC-1 fluorescence, 24 h, 100 nL compound (AID 1169). Note: test concentration not given here. As to conditions: RPMI8226 myeloma, JC-1 mitochondrial potential fluorescence, higher = more signal.
Test [19] can be described thus: basal MM1S mitochondrial membrane potential changes, profiling panel, cell-based, JC-1 fluorescence, 24 h, 100 nL compound (AID 1170). Note: test concentration not given here. The following applies: higher = more signal.
Test [20] is described as follows: A549 lung cancer cell viability effects, profiling panel, resazurin fluorescence, 24 h, PK04 Diversity Set (AID 1171). Note: test concentration not given here. The following applies: higher = more signal, called active from +8 up or from −8 down.

NADPH oxidase 2 (Homo sapiens), sequence (P04839 whole entry, looked up): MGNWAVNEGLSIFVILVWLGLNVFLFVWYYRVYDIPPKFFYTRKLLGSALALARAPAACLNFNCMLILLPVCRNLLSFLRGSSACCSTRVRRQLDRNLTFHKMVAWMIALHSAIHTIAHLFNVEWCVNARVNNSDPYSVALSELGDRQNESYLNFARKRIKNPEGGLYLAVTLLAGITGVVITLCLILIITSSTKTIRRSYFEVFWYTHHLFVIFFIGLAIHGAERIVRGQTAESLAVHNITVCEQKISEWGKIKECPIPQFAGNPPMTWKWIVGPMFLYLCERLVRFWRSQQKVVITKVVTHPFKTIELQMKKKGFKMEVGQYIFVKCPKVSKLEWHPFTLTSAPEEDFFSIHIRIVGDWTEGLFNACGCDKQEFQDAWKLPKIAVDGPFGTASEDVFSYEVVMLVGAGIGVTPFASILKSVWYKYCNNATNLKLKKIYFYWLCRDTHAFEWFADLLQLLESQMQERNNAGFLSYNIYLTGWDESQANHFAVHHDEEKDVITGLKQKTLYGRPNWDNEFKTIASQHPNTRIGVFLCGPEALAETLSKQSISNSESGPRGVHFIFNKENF
NADPH oxidase 4 (Homo sapiens), sequence (Q9NPH5 whole entry, looked up): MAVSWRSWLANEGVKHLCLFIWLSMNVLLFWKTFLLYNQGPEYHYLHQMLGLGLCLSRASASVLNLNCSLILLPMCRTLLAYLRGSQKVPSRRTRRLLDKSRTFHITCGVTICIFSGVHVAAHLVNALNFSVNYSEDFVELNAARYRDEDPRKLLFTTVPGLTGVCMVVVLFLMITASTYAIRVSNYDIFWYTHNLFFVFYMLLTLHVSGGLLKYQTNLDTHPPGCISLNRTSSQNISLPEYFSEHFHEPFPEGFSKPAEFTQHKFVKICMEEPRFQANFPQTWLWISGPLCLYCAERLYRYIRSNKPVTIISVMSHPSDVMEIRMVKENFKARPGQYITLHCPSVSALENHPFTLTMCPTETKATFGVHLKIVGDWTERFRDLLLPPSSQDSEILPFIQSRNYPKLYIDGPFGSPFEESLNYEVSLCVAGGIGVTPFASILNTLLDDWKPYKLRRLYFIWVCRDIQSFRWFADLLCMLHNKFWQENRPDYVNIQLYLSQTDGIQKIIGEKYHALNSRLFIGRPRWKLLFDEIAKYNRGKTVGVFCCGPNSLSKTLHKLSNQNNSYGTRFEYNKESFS
NADPH oxidase 5 (Homo sapiens), sequence (Q96PH1 whole entry, looked up): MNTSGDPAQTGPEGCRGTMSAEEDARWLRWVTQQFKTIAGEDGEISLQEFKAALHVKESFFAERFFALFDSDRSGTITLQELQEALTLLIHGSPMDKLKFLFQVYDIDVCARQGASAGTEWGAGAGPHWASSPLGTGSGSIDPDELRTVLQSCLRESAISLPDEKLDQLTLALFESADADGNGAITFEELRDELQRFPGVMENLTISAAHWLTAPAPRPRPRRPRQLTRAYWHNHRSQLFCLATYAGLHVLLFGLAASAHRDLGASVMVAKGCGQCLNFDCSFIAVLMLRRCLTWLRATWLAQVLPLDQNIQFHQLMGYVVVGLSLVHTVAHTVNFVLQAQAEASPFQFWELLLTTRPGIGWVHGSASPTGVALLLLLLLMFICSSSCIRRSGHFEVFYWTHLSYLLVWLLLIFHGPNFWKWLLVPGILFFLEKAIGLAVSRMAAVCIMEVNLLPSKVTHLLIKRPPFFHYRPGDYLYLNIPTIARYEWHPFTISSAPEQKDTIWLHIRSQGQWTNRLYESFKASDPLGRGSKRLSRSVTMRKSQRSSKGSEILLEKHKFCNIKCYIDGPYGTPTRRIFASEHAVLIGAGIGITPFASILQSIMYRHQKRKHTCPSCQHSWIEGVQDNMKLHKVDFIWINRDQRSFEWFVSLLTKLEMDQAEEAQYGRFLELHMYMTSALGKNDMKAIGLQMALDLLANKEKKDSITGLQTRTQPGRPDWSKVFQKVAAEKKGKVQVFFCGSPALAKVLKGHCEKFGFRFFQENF

Turning to `Cc1ccccc1/C=C/C=O`, the z-score in test [1] is 0.871 (inactive); in test [3], 0.51 (inactive); in [4], 0.146 (inactive); in test [5], -0.0758 (inactive); in [6], 0.231 (inactive); in test [7], -0.265. Besides, the z-score in test [8] was -0.59 (inactive); in [9] it was -0.0992 (inactive); in [10], 0.45; in [11], 1.59; in test [12], -0.345; in test [13], 0.93. Further, the z-score was -0.499 in [14]; 0.0415 in test [15]; 1.65 in test [16]; 1.39 (inactive) in test [17]; 0.426 in [18]; -0.962 in test [19]. Moreover, in [20], the z-score is -0.122 (inactive). In [2], this molecule came in with a composite z-score of -0.147.
Turning to `C=CCN1C(=O)[C@@]2(O[C@@H](CCO)[C@H]([Si](C)(C)c3ccc(OC)cc3)[C@H]2C)c2cc(NC(C)=O)ccc21`, the z-score is -0.149 (inactive) in test [1]; 23.7 (active) in test [3]; 8.14 (active) in test [4]; 0.502 (inactive) in test [5]; 1.26 (inactive) in test [6]; 0.0792 in test [7]. Also, the z-score is -1.07 (inactive) in test [8]; -0.0526 (inactive) in test [9]; -0.391 in [10]; 0.103 in test [11]; -0.213 in [12]; -0.411 in [13]. Besides, the z-score in test [14] was -1.36; in test [15], -1.56; in test [16] it was -0.96; in test [17], -0.296 (inactive); in [18] it was -0.484; in test [19], -0.722. For the same molecule, the z-score in [20] is -1.17 (inactive). The composite z-score in test [2] was found to be 0.0429.
Take `O=C(NCC(F)(F)F)[C@@H]1c2ccccc2C(=O)N(Cc2ccccc2)[C@H]1c1ccc(CO)cc1`: the z-score in test [1] was 0.467 (inactive); in [3], 0.878 (inactive); in test [4], -0.453 (inactive); in test [5], 0.239 (inactive); in test [6], -0.406 (inactive); in [7], -0.325. The z-score was -0.489 (inactive) in test [8]; 0.597 (inactive) in test [9]; -0.601 in test [10]; 1.73 in test [11]; 0.402 in test [12]; 1.34 in test [13]. Besides, the z-score in test [14] is 0.356; in test [15], -0.407; in test [16] it was 2.14; in test [17], 1.2 (inactive); in [18], 0.0511; in test [19], -0.657. Moreover, the z-score in test [20] is 0.176 (inactive). For the same molecule, in test [2], the composite z-score was -0.147.
Take `COc1cc(NN2C(C(O)c3ccccc3)C=CC3C(=O)N(c4ccccc4)C(=O)C32)cc(OC)c1OC` (stereo not given): the z-score is -0.26 (inactive) in test [1]; 1.38 (inactive) in [3]; 0.0862 (inactive) in test [4]; 0.86 (inactive) in test [5]; -0.325 (inactive) in test [6]; 0.838 in test [7]. The z-score in [8] was -3.61 (inactive); in [9] it was -4.63 (inactive); in [10] it was -7.16; in test [11] it was -0.873; in [12], 0.0146; in test [13], 0.253. Besides, the z-score was 0.673 in test [14]; 0.0985 in [15]; -0.602 in test [16]; -1.72 (inactive) in [17]; 0.179 in test [18]; -1.41 in [19]. The z-score in test [20] is -0.381 (inactive). Besides, the composite z-score in test [2] was 0.644.
In the case of `CN1C(=O)C2C=CC(C(O)C=Cc3ccc([N+](=O)[O-])cc3)N(N3CCCCC3)C2C1=O` (stereo not given), the z-score in [1] is -1.54 (inactive); in test [3], 2.72 (inactive); in test [4], 0.962 (inactive); in test [5], 0.714 (inactive); in test [6], 1.02 (inactive); in [7], -0.9. Also, the z-score in [8] was -0.542 (inactive); in test [9] it was -0.397 (inactive); in test [10] it was -1.25; in [11], -1.1; in test [12], -1.15; in [13], -0.382. The z-score in test [14] is -0.351; in [15], 0.107; in test [16] it was -1.77; in [17], -1.31 (inactive); in [18], -0.834; in [19] it was -0.4. In addition, the z-score in test [20] is -0.244 (inactive). The composite z-score in [2] amounted to 1.11.
On to `COc1ccccc1CN1C(=O)c2ccccc2[C@](Cc2ccccc2I)(C(=O)NCc2ccccc2)[C@@H]1c1ccc(CO)cc1`, for which the z-score in [1] was -0.0738 (inactive); in test [3] it was 2.14 (inactive); in test [4], -0.0098 (inactive); in test [5], 0.826 (inactive); in test [6], -0.308 (inactive); in [7], -0.266. In addition, the z-score in [8] was 0.102 (inactive); in test [9] it was 0.377 (inactive); in test [10] it was 1.34; in test [11], 0.049; in test [12], 0.218; in [13], -0.733. Besides, the z-score in [14] was -0.325; in [15], -1.92; in test [16] it was 0.37; in test [17], 0.368 (inactive); in test [18], -0.0456; in test [19], -0.318. In [20], the z-score is -0.5 (inactive). In [2], this molecule had a composite z-score of 0.183.
With `O=C1C[C@@](C(=O)O)(c2ccc([N+](=O)[O-])cc2)[C@@H](c2ccc(CO)cc2I)N1CC12CC3CC(CC(C3)C1)C2`, the z-score in [1] was -0.455 (inactive); in [3], 27.4 (active); in [4] it was 22.3 (active); in [5] it was 3.79 (inactive); in [6] it was 2.73 (inactive); in test [7], -0.429. Also, the z-score in test [8] was 1.11 (inactive); in test [9] it was -0.681 (inactive); in test [10], 1.72; in test [11], -1.27; in [12] it was -1.05; in test [13], -4.72. For the same molecule, the z-score was -3.8 in [14]; -4.35 in test [15]; -2.54 in [16]; -1.28 (inactive) in [17]; -0.811 in test [18]; -2.41 in [19]. Also, the z-score in test [20] is -1.77 (inactive). In [2], this molecule showed a composite z-score of 0.271.
`Cc1ccc(S[C@]2(C(=O)NCC(F)(F)F)CC(=O)N(C3Cc4ccccc4C3)[C@@H]2c2ccc(CO)cc2I)cc1`: the z-score in test [1] is 1.1 (inactive); in [3] it was 6.63 (inactive); in [4], 1.29 (inactive); in [5], 0.577 (inactive); in [6] it was 0.526 (inactive); in [7], -0.204. Further, the z-score is 0.994 (inactive) in test [8]; -1.56 (inactive) in [9]; 1.06 in [10]; 0.833 in test [11]; 0.236 in test [12]; 0.506 in test [13]. The z-score is -2.1 in [14]; -3.02 in [15]; 0.194 in test [16]; -0.131 (inactive) in test [17]; 0.045 in test [18]; -1.4 in test [19]. In addition, the z-score in test [20] was 0.537 (inactive). In addition, the composite z-score in test [2] stood at 0.0013.
As for `CC(C)(C)OC(=O)CC[C@@]1(C(=O)NCC(O)CO)N=C(c2ccc(OCCCO)cc2)O[C@@H]1c1ccccc1` (stereo not given in full), the z-score in test [1] was -0.0744 (inactive); in test [3], 20.4 (active); in test [4] it was 2.42 (inactive); in test [5] it was 0.384 (inactive); in test [6], 0.519 (inactive); in test [7], 0.0391. For the same molecule, the z-score in test [8] was 0.0533 (inactive); in test [9], 0.626 (inactive); in test [10], 1.45; in test [11], -0.0139; in [12], -1.09; in test [13], 1.92. The z-score in test [14] is -0.607; in [15], -0.0321; in test [16], 1.93; in [17], -0.144 (inactive); in test [18], -0.0607; in [19], -0.844. In addition, the z-score in [20] was -0.387 (inactive). The same molecule registered a composite z-score in test [2] of 0.0004.
